Results on 60 molecules are retold here after the supplement of paper PMC10369915.

The target of this experiment is SHP2 N-SH2 domain T42A. Put plainly: log2 enrichment relative to wild-type ITIM peptide; higher = stronger binding.

B1: PD-1 ITIM pTyr223 peptide variant F219Y (peptide)
chain: VYSVDYGELDF
The molecule B1 displayed a log2 enrichment of 0.45.

B2: PD-1 ITIM pTyr223 peptide variant S220H (peptide)
chain: VFHVDYGELDF
As to B2, the log2 enrichment came to 0.0672.

B3: PD-1 ITIM pTyr223 peptide variant F228N (peptide)
chain: VFSVDYGELDN
Molecule B3 yielded a log2 enrichment of -1.38.

B4: PD-1 ITIM pTyr223 peptide variant D227C (peptide)
chain: VFSVDYGELCF
As to B4, the log2 enrichment is -0.854.

B5: PD-1 ITIM pTyr223 peptide variant L226K (peptide)
chain: VFSVDYGEKDF
In the case of B5, the log2 enrichment is -1.37.

B6: PD-1 ITIM pTyr223 peptide variant V221R (peptide)
chain: VFSRDYGELDF
Consider B6, for which the log2 enrichment is -1.04.

B7: PD-1 ITIM pTyr223 peptide variant D222Y (peptide)
chain: VFSVYYGELDF
The molecule B7 showed a log2 enrichment of 0.0176.

B8: PD-1 ITIM pTyr223 peptide variant G224Y (peptide)
chain: VFSVDYYELDF
Regarding B8, the log2 enrichment was -0.792.

B9: PD-1 ITIM pTyr223 peptide variant G224D (peptide)
chain: VFSVDYDELDF
Molecule B9 gave a log2 enrichment of -0.746.

B10: PD-1 ITIM pTyr223 peptide variant E225K (peptide)
chain: VFSVDYGKLDF
As for B10, the log2 enrichment was determined as 0.303.

B11: PD-1 ITIM pTyr223 peptide variant S220W (peptide)
chain: VFWVDYGELDF
The molecule B11 showed a log2 enrichment of -0.544.

B12: PD-1 ITIM pTyr223 peptide variant E225H (peptide)
chain: VFSVDYGHLDF
Molecule B12 displayed a log2 enrichment of -0.301.

B13: PD-1 ITIM pTyr223 peptide variant S220N (peptide)
chain: VFNVDYGELDF
Molecule B13 gave a log2 enrichment of -0.0661.

B14: PD-1 ITIM pTyr223 peptide variant V218N (peptide)
chain: NFSVDYGELDF
Consider B14, for which the log2 enrichment came to 0.14.

B15: PD-1 ITIM pTyr223 peptide variant F219N (peptide)
chain: VNSVDYGELDF
Molecule B15 showed a log2 enrichment of 0.243.

B16: PD-1 ITIM pTyr223 peptide variant F228H (peptide)
chain: VFSVDYGELDH
B16 showed a log2 enrichment of -1.32.

B17: PD-1 ITIM pTyr223 peptide variant L226E (peptide)
chain: VFSVDYGEEDF
In turn, B17 showed a log2 enrichment of -1.51.

B18: PD-1 ITIM pTyr223 peptide variant V221H (peptide)
chain: VFSHDYGELDF
The molecule B18 had a log2 enrichment of -1.23.

B19: PD-1 ITIM pTyr223 peptide variant V218Y (peptide)
chain: YFSVDYGELDF
B19 had a log2 enrichment of -0.0716.

B20: PD-1 ITIM pTyr223 peptide variant S220Q (peptide)
chain: VFQVDYGELDF
As for B20, the log2 enrichment is -0.0797.

B21: PD-1 ITIM pTyr223 peptide variant V221D (peptide)
chain: VFSDDYGELDF
Molecule B21 displayed a log2 enrichment of -1.38.

B22: PD-1 ITIM pTyr223 peptide variant F228E (peptide)
chain: VFSVDYGELDE
B22 yielded a log2 enrichment of -1.51.

B23: PD-1 ITIM pTyr223 peptide variant E225R (peptide)
chain: VFSVDYGRLDF
B23 showed a log2 enrichment of -0.382.

B24: PD-1 ITIM pTyr223 peptide variant F219H (peptide)
chain: VHSVDYGELDF
As for B24, the log2 enrichment is 0.536.

B25: PD-1 ITIM pTyr223 peptide variant G224E (peptide)
chain: VFSVDYEELDF
Molecule B25 came in with a log2 enrichment of -0.506.

B26: PD-1 ITIM pTyr223 peptide variant V218E (peptide)
chain: EFSVDYGELDF
In turn, B26 gave a log2 enrichment of -0.155.

B27: PD-1 ITIM pTyr223 peptide variant F228D (peptide)
chain: VFSVDYGELDD
B27 registered a log2 enrichment of -1.56.

B28: PD-1 ITIM pTyr223 peptide variant V218K (peptide)
chain: KFSVDYGELDF
For B28, the log2 enrichment is 0.439.

B29: PD-1 ITIM pTyr223 peptide variant F228Y (peptide)
chain: VFSVDYGELDY
Take B29: the log2 enrichment was -1.37.

B30: PD-1 ITIM pTyr223 peptide variant S220D (peptide)
chain: VFDVDYGELDF
B30 returned a log2 enrichment of -0.682.

B31: PD-1 ITIM pTyr223 peptide variant F219W (peptide)
chain: VWSVDYGELDF
In turn, B31 showed a log2 enrichment of -0.244.

B32: PD-1 ITIM pTyr223 peptide variant G224N (peptide)
chain: VFSVDYNELDF
On to B32, for which the log2 enrichment is -0.336.

B33: PD-1 ITIM pTyr223 peptide variant F228C (peptide)
chain: VFSVDYGELDC
As to B33, the log2 enrichment is -1.54.

B34: PD-1 ITIM pTyr223 peptide variant V218Q (peptide)
chain: QFSVDYGELDF
In the case of B34, the log2 enrichment came to 0.0173.

B35: PD-1 ITIM pTyr223 peptide variant F219R (peptide)
chain: VRSVDYGELDF
Molecule B35 returned a log2 enrichment of 1.24.

B36: PD-1 ITIM pTyr223 peptide variant S220E (peptide)
chain: VFEVDYGELDF
B36 showed a log2 enrichment of -0.481.

B37: PD-1 ITIM pTyr223 peptide variant D222W (peptide)
chain: VFSVWYGELDF
In the case of B37, the log2 enrichment is -0.569.

B38: PD-1 ITIM pTyr223 peptide variant L226N (peptide)
chain: VFSVDYGENDF
Molecule B38 showed a log2 enrichment of -1.33.

B39: PD-1 ITIM pTyr223 peptide variant V221Y (peptide)
chain: VFSYDYGELDF
In turn, B39 showed a log2 enrichment of 0.57.

B40: PD-1 ITIM pTyr223 peptide variant F228Q (peptide)
chain: VFSVDYGELDQ
In the case of B40, the log2 enrichment is -1.43.

B41: PD-1 ITIM pTyr223 peptide variant E225D (peptide)
chain: VFSVDYGDLDF
In the case of B41, the log2 enrichment is -0.183.

B42: PD-1 ITIM pTyr223 peptide variant E225Y (peptide)
chain: VFSVDYGYLDF
Turning to B42, the log2 enrichment was -0.767.

B43: PD-1 ITIM pTyr223 peptide variant V221K (peptide)
chain: VFSKDYGELDF
Molecule B43 yielded a log2 enrichment of -1.

B44: PD-1 ITIM pTyr223 peptide variant L226H (peptide)
chain: VFSVDYGEHDF
Molecule B44 displayed a log2 enrichment of -1.46.

B45: PD-1 ITIM pTyr223 peptide variant E225C (peptide)
chain: VFSVDYGCLDF
B45 returned a log2 enrichment of -0.897.

B46: PD-1 ITIM pTyr223 peptide variant V221E (peptide)
chain: VFSEDYGELDF
B46 returned a log2 enrichment of -1.41.

B47: PD-1 ITIM pTyr223 peptide variant G224K (peptide)
chain: VFSVDYKELDF
With B47, the log2 enrichment was 2.48.

B48: PD-1 ITIM pTyr223 peptide variant D222R (peptide)
chain: VFSVRYGELDF
Take B48: the log2 enrichment stood at 2.89.

B49: PD-1 ITIM pTyr223 peptide variant S220R (peptide)
chain: VFRVDYGELDF
B49 came in with a log2 enrichment of 1.22.

B50: PD-1 ITIM pTyr223 peptide variant V221N (peptide)
chain: VFSNDYGELDF
In the case of B50, the log2 enrichment was -1.45.

B51: PD-1 ITIM pTyr223 peptide variant D227H (peptide)
chain: VFSVDYGELHF
Turning to B51, the log2 enrichment is -0.826.

B52: PD-1 ITIM pTyr223 peptide variant D222H (peptide)
chain: VFSVHYGELDF
B52 showed a log2 enrichment of 1.68.

B53: PD-1 ITIM pTyr223 peptide variant E225Q (peptide)
chain: VFSVDYGQLDF
B53 yielded a log2 enrichment of 0.0512.

B54: PD-1 ITIM pTyr223 peptide variant L226Y (peptide)
chain: VFSVDYGEYDF
For the molecule B54, the log2 enrichment was -1.46.

B55: PD-1 ITIM pTyr223 peptide variant D227Q (peptide)
chain: VFSVDYGELQF
B55 had a log2 enrichment of -0.79.

B56: PD-1 ITIM pTyr223 peptide variant F228R (peptide)
chain: VFSVDYGELDR
B56 came in with a log2 enrichment of -1.52.

B57: PD-1 ITIM pTyr223 peptide variant G224C (peptide)
chain: VFSVDYCELDF
The molecule B57 had a log2 enrichment of -0.184.

B58: PD-1 ITIM pTyr223 peptide variant D227R (peptide)
chain: VFSVDYGELRF
Molecule B58 gave a log2 enrichment of -0.941.

B59: PD-1 ITIM pTyr223 peptide variant G224Q (peptide)
chain: VFSVDYQELDF
Molecule B59 registered a log2 enrichment of -0.168.

B60: PD-1 ITIM pTyr223 peptide variant L226Q (peptide)
chain: VFSVDYGEQDF
The molecule B60 came in with a log2 enrichment of -1.5.
